Hits are enriched below; roughly 3% of the tested compounds scored in any of these assays.
PLK1 PBD inh: qHTS for Inhibitors of PLK1-PDB (polo-like kinase 1 - polo-box domain): Primary Screen; Serine/threonine-protein kinase PLK1 (Homo sapiens), P53350; Plk1 PBD binding of FITC phosphopeptide, fluorescence polarization; Potency, µM, inactives show max response, negative = inhibition, hits mostly inhibitors; hit rate 2.8% among 360,000; further: series mostly up to about 57 µM; nearly all actives have a fitted effect of over 65% in size
12-LOX inh: Primary qHTS assay for inhibitors of human arachidonate 12S-lipoxygenase (ALOX12): Round 2; Polyunsaturated fatty acid lipoxygenase ALOX12 (Homo sapiens), P18054; purified 12hLO, xylenol orange hydroperoxide absorbance; Potency, µM (titrated, usually from 108 µM), for inactives: at the highest dose activity change, negative = inhibition, actives largely listed as inhibitors; hit rate 1.1% among 580,000
Target sequence (P18054 whole entry, looked up): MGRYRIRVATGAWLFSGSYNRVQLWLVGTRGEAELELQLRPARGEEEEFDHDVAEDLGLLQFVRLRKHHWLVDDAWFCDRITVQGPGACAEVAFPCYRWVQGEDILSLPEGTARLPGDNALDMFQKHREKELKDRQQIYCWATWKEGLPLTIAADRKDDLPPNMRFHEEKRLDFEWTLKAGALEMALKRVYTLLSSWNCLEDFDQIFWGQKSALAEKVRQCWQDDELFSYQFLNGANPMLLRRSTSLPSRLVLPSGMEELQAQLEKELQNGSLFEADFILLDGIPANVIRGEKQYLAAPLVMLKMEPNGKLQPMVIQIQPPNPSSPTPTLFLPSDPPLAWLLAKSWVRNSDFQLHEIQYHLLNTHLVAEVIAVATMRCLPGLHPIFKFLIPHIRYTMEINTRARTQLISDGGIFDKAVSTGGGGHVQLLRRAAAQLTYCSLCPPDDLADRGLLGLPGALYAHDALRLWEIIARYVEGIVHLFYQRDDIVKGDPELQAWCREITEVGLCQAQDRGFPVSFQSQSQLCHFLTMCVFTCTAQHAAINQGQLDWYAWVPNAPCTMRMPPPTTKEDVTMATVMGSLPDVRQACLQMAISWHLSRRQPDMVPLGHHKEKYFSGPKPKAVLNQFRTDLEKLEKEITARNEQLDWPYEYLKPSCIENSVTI
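Hydroperoxide product was detected by ferrous iron/xylenol orange as the 573 to 405 nm absorbance ratio. Arachidonic acid at 40 uM (final) was turned over for 30 min at room temperature by 150 nM human 12hLO, pH 7.0 Hepes buffer, after 15 min compound preincubation.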
VDR inh: Inhibitors of the vitamin D receptor (VDR): qHTS. VDR-SRC2-3 peptide fluorescence polarization, 2 h. Potency, µM, for the others: max response, negative = inhibition, actives largely listed as inhibitors. hit rate 0.93% among 400,000. AID 504847, 2011
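Fluorescence polarization assay of small-molecule disruption of VDR binding to coregulator peptide SRC2-3. Compounds and controls pin-transferred, then read after 2 h incubation at ambient room temperature.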
GCN5L2 inh: qHTS Assay for Inhibitors of GCN5L2. GCN5L2 HAT assay, ThioGlo1 CoA-SH fluorescence. Potency, µM (top dose mostly 58.9 µM), inactives show top-dose activity change, negative = inhibition, usual class: inhibitors. hit rate 0.21% among 390,000. AID 504327, 2011
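GCN5L2 (20nM final) in 50mM HEPES, 0.1mM EDTA pH 7.5, 0.01% Tween-20 was preincubated 15 min at room temperature with compound, then given ThioGlo1 (50uM), H3(1-25) peptide (75uM) and acetyl-CoA (70uM); CoA-thiol fluorescence (Ex340/Em540) was read at 0 and 20 min.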
An asterisk follows results filed as active; ? = inconclusive; . = no result shown; [ ] = remark or other dose. The call rests on the fitted dose curve; in most records, active means well fitted curve in the direction sought with a large enough effect; inconclusive means small, poorly fitted or top-dose-only effect, or another doubt; inactive means no such curve, though single readings can be large; an effect the other way counts as inactive or inconclusive. On the % scale 0 is the no-effect control and ±100 the full control effect; potency means the concentration at half of the fitted maximal effect.

SMILES	PLK1 PBD inh	12-LOX inh	VDR inh	GCN5L2 inh
Cn1cnc2c1c(=O)n(CCCSc1nnc(-c3ccccc3)o1)c(=O)n2C	.	5.9%	.	.
NCc1ccc(-c2ccc(F)cc2)cc1	.	7.3%[12.5 µM]	.	.
Cn1cccc1/C=C1\SC(=S)N(CC(=O)O)C1=O	30.3%	?	-0.1%	-5.5%
Cc1ccc(O)c(CNc2cccc3cccnc23)c1	-2.4%	-14.9%	-10.8%	-9.0%
Cc1ccc(NC(=O)c2cnn(-c3ccccc3)c2NC(=O)c2ccco2)cc1	3.36µM*	0.9%	-21.7%	-2.0%
O=C(O)Cn1c(C(=O)Nc2nc(-c3ccccc3Cl)cs2)cc2ccccc21	.	0.2%	56.2µM*	?
O=C(NC(=S)NCc1ccc(-c2nc3ccccc3s2)cc1)c1ccco1	-2.2%	11.2µM*	2.0%	0.6%
CC(C)NC(=O)C(C#N)C(=O)c1cccc(NC(=O)NC2CC2)c1 (stereo not drawn)	.	-46.8%	.	.
CC(Sc1nc(N)cc(N)n1)C(=O)c1ccc(F)c(F)c1 (stereo not drawn)	.	-14.5%	.	.
O=C(CCC(=O)OCc1ccc(Br)cc1)Nc1ccccc1	26.7µM*	13.2%	?	-1.5%
O=C1CO[C@H]2CCN(Cc3cccs3)CC[C@@H]2N1c1ccccc1	.	-20.6%[176 µM]	.	.
COc1ccc(C(=O)NC2CC2)cc1S(=O)(=O)N(C)C	.	23.7%	.	.
CC(C)Cc1cc(C(=O)Nc2sc3c(c2C#N)CCC3)no1	23.8µM*	?	-16.7%	-4.2%
CN(C(=O)CSc1nnc(-c2ccc(F)cc2)n1C)C1CCS(=O)(=O)C1 (stereo not drawn)	-3.5%	-2.1%	-2.5%	-2.8%
Oc1c(CN2CCOCC2)cc(CN2CCOCC2)c(O)c1O	1.68µM*	61.2%	20µM*	.
Cn1c(Sc2ncnc3sccc23)nnc1-c1ccc(F)cc1	.	-9.4%	.	.
Cc1ccc(NC(C)C(=O)Nc2sccc2C#N)cc1C (stereo not drawn)	.	7.1%	.	.
Cc1cc(C)c(Nc2n[nH]c(=S)s2)cc1C	26.7µM*	28.2µM*	.	.
N#C/C(=C/c1cccc(F)c1)S(=O)(=O)c1ccc(Br)cc1	.	22.4µM*	.	.
COc1ccc(Cc2nc3ccc(C(=O)N(C)Cc4nccs4)cc3o2)cc1OC	29.9µM*	0.3%	-16.0%	0.2%
O=C(CSc1nc(Cl)nc2nc[nH]c12)Nc1ccc(OC(F)(F)F)cc1	.	20.8%	.	.
Fc1ccccc1/C=C1\CCCC2=C1NC(=S)NC2c1ccccc1F (stereo not drawn)	18.9µM*	31.6µM*	-7.4%	-18.9%
Cc1cc2nn(-c3ccc(F)cc3)nc2cc1N	-22.7%	9.1%	2.6%	?
S=c1nc2c(n[nH]1)c1ccccc1n2CCc1ccccc1	?	?	79.4µM*	0.6%
S=C1NC2=C(CCCC2=C2SCCCS2)C(c2ccccc2)N1 (stereo not drawn)	-25.2%	14.1µM*	-3.2%	-2.3%
SMILES	PLK1 PBD inh	12-LOX inh	VDR inh	GCN5L2 inh
CC(C)c1ccc(/C=C/C(=O)NC(=S)Nc2ccc(CN3CCOCC3)cc2)cc1	-11.8%	39.8µM*	-15.9%	-7.3%
O=C(OCc1cnc(Cl)s1)c1ccccc1Cl	-14.6%	118.4%	3.1%	-12.0%
Clc1ccc(-c2nc3ccncc3[nH]2)cc1	8.44µM*	-17.7%	-23.8%	-6.1%
CN(c1ccc(Cl)cc1)c1cc(=O)n(C)c2ccccc12	-13.3%	?	-2.8%	-1.4%
CNc1ccc(Br)cc(C(=O)/C=C/c2ccc3c(c2)OCO3)c1=O	18.9µM*	?	79.4µM*	0.4%
CNC(=O)/C=C/c1cccc([N+](=O)[O-])c1	.	-29.6%	.	.
Cc1ccc(N2C(=O)CC(c3cccs3)C3=C2CCCC3=O)cc1 (stereo not drawn)	.	-2.2%	.	.
COc1cccc(/C=N/NC(=S)Nc2cccc(S(=O)(=O)N(C)C)c2)c1	8.44µM*	?	79.4µM*	4.3%
CCN(CC)S(=O)(=O)c1ccc(=O)n(CC(=O)c2c[nH]c3ccccc23)c1	.	-4.6%	.	.
O=C(O)c1ccc(NC(=O)c2ccc(Br)o2)cc1	.	-0.3%	.	.
CN(Cc1ccco1)c1cc(-c2ccc3c(c2)OCO3)ncn1	.	?	22.4µM*	28.2µM*

Assay outcomes: PubChem, National Center for Advancing Translational Sciences (NCATS)
